Screening data as filed in PubChem BioAssay.
ALR H2O2 inh – human ALR oxidase inhibition via reduced H2O2; P55789; purified ALR, DTT oxidation, H2O2 HRP-luminol luminescence; inhibition, % (concentration not given with the values); actives 3.8% (n = 290,000); AID 485317;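 active = mean replicate inhibition above about 79%, with every replicate also reaching it, limit read from the data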
Target sequence (P55789 whole entry, looked up): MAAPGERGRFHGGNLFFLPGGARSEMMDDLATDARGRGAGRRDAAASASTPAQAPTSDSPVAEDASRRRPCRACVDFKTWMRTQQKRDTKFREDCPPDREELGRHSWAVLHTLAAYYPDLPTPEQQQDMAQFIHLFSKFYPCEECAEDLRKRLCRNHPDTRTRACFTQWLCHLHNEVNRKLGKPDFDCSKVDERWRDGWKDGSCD
M18AAP inhibitor – blocks P. falciparum M18 aspartyl aminopeptidase; recombinant PfM18AAP, H-Glu-NHMec fluorogenic cleavage; inhibition, % at 7.35 µM; actives 1.2% (n = 290,000);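 active = inhibition above the campaign mean inhibition over all tested compounds plus 3 SD, cut at about 28% in these data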;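 also: 0% = plate median of test compound wells and 100% = 2 mM ZnCl2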
H9c2 protect – modulators protecting cardiomyocytes from myocardial damage; H9c2 cardiomyocytes, H2O2 injury protection, ATPLite, 2 h; protection from H2O2 cell death, % at 20 µM; actives 0.63% (n = 360,000); AID 588492;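 active = compounds giving at least 50% protection of heart cells from peroxide-induced death in the single-dose screen, raw or plate-pattern-corrected value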;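 also: 0% = DMSO wells with peroxide and 100% = DMSO wells without peroxide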
PfGluPho inh – PfG6PD (Plasmodium falciparum) enzyme inhibition | PfGluPho enzyme, NADPH resazurin-diaphorase fluorescence | actives 0.78% (n = 350,000) | AID 504690 | inhibition, % at 20 µM;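 active = inhibition reaching at least a set limit at 20 µM in the primary screen, cut at about 59% in these data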;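 also: 0% = DMSO wells with substrate and 100% = DMSO wells lacking glucose-6-phosphate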
PHOSPHO1 inh – inhibitors of human PHOSPHO1 phosphatase. Q8TCT1. actives 1.1% (n = 290,000). inhibition, % at 13.3 µM. recombinant PHOSPHO1, absorbance phosphatase assay. AID 1565; in the data active = inhibition above about 60%
Target sequence (Q8TCT1 whole entry, looked up): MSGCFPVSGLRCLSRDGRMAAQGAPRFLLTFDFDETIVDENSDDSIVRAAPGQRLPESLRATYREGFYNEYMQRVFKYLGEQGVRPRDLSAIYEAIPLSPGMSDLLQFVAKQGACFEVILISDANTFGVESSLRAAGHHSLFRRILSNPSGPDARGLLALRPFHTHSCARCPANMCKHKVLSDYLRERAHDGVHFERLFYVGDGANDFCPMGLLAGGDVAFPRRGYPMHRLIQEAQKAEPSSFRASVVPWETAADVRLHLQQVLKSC
Numbers without * were called inactive; nt = not tested or not shown. An excerpt weighted towards active compounds, which were near 5.6% of everything screened.

SMILES	ALR H2O2 inh	M18AAP inhibitor	H9c2 protect	PfGluPho inh	PHOSPHO1 inh
Cc1cc(C)c(OCC(=O)N(Cc2ccccc2)C2CCS(=O)(=O)C2)c(C)c1 (configuration not stated)	-3	0	-6	14	28
CN(C(=S)NC(=O)c1ccccc1Br)C1CCCCC1	99*	7	0	-7	-32
COc1ccc(C(=O)Nc2ccc(C3CC3(Cl)Cl)cc2)cc1 (configuration not stated)	4	-4	-16	2	71*
Cc1c(Cl)c(C(=O)NNC(=S)Nc2ccccc2)nn1C	91*	25	-5	-15	66*
Cc1cc(SCNC(=O)c2ccccc2)nc(C(C)C)n1	98*	-3	6	12	-3
Cc1ccc(SCC2(O)CCN(C(=O)c3ccc(Cl)cc3)CC2)cc1	2	10	-4	4	62*
O=c1[nH]nc(SC2CCCCC2)c(=O)[nH]1	nt	nt	-2	-14	nt
O=C1OCCN1C(=O)[C@H]1[C@H](c2ccc([N+](=O)[O-])cc2)C(c2ccccc2)=NN1c1ccc(Br)cc1	nt	nt	55*	18	nt
Cn1c(-c2ccc(F)cc2)cnc1NCc1ccccc1	69	0	8	9	7
CN(C)c1nc(C(=O)O)nc(N2CCOCC2)n1	2	-7	35	-6	28
CCN(CC)C(=O)CSc1nc2ccccc2c(=O)[nH]1	0	3	65*	-2	-31
O=C(O)Cn1nnc(-c2ccccc2)c1COc1ccccc1	nt	nt	6	nt	nt
O=C(COc1ccccc1)N1CCN=C1SCc1ccccc1	nt	6	4	2	20
COC(=O)C[C@H]1C[C@@H]2c3cc(NS(=O)(=O)c4cccc(OC)c4)ccc3O[C@@H]2[C@@H](CO)O1	nt	nt	18	7	nt
CCOC(=O)CCSc1n[nH]c(=S)s1	nt	28	-3	12	57
COc1ccc(S(=O)(=O)N2CCOCC2)cc1NC(=O)Cc1ccc(F)cc1	nt	nt	-6	-12	nt
CCC1CCCCN1C(=O)c1cc(S(=O)(=O)N2CCOCC2)ccc1C (configuration not stated)	0	nt	2	-11	nt
O=C(Nc1ccccc1N1CCCC1)c1cccnc1	98*	-7	-3	2	2
Clc1ccc(Br)c(-c2nc3ccccc3[nH]2)c1	nt	nt	-5	-3	nt
Nc1ccc2nc(SCC(=O)c3ccccc3)sc2c1	41	7	2	8	nt
CC(=O)Nc1ccc(NC(=O)N2CCOCC2)cc1	nt	nt	3	-6	nt
CN1C=CC=C/C1=C1/SC(=S)N(Cc2ccccc2)C1=O	99*	1	8	5	-11
CC(C)c1cc(=O)n2[nH]c(SCc3ccccc3)nc2n1	-2	3	0	3	63*
Cc1c(NC(=O)Nc2cccc(F)c2)c(=O)n(-c2ccccc2)n1C	-7	3	2	3	61*
O=C(C1CCCCC1)N1CCN=C1SCc1cccc([N+](=O)[O-])c1	100*	19	-3	-11	57
SMILES	ALR H2O2 inh	M18AAP inhibitor	H9c2 protect	PfGluPho inh	PHOSPHO1 inh
O=C(c1cccc(F)c1)N1CCC(c2nc3ccccc3s2)CC1	100*	10	-3	-16	-5
O=C(c1cc(-c2ccc(O)cc2)on1)N1CCCCCC1	99*	9	-6	-10	40
COc1ccc(-n2c(SCC(=O)Nc3ccc(NC(C)=O)cc3)nc3ccccc3c2=O)cc1	nt	-6	-2	-20	33
O=C(c1cccc(Oc2ccc([N+](=O)[O-])cc2)c1)N1CCOCC1	-1	3	0	0	63*
Cc1cc(C)c(NC(=S)N(CCN(C)C)Cc2cccs2)c(C)c1	nt	1	-7	-2	-17
Cc1ccccc1OCCC(=O)Nc1ccccc1C(=O)N1CCCCC1	-1	nt	-4	11	nt
CC(C)c1nnc(N2C(=O)c3oc4ccccc4c(=O)c3C2c2ccco2)s1 (configuration not stated)	2	4	18	-17	-6
NC(=O)c1cc2ccccc2o/c1=N/NC(=O)c1cccs1	0	9	27	18	32
CC(C)c1ccc(/C=C/C(=O)NC(=S)NN2CCOCC2)cc1	80*	1	-7	-2	22
CCCN(Cc1nnc(-c2ccccc2Cl)o1)C(=O)c1oc2ccccc2c1C	-4	nt	-5	15	nt
CC(C)OCCCNS(=O)(=O)c1ccc2c(c1)oc(=O)n2C	99*	0	5	7	11
COC(=O)c1c(-c2ccccc2)csc1NC(=O)c1ccco1	-2	9	-9	-8	8
Cc1ccc2nc(Cl)c(/C=N/NC(=O)[C@H]3C[C@@H]3c3ccccc3)cc2c1	3	7	-4	-31	2
Cn1nccc1C(=O)N1CCCC(Nc2ccc(F)cc2)C1 (configuration not stated)	72	8	-3	-15	40
COc1cc(OC)cc(C(=O)NCCCCc2ccccc2)c1	-13	nt	-7	-9	nt
O=S(=O)(/C=C/c1ccccc1)Nc1ccc(N2CCOCC2)cc1	95*	-4	-21	8	-39
Nn1c(SCC(=O)Nc2ccc3c(c2)OCCO3)nncc1=O	89*	5	4	0	9
Cc1ccc(S(=O)(=O)Nc2cccc3cccnc23)cc1	-4	-3	24	24	-4
COc1ccc2nc(SCc3cnc(C)nc3N)[nH]c2c1	-3	-6	-1	-4	6
CCCCn1c(CCC(=O)O)ccc1-c1cccs1	93*	-11	-4	-23	2
O=C(NNc1c2ccccc2nc2ccccc12)c1ccc(O)cc1	99*	20	43	7	-14
CCOC(=O)c1cc(C(C)C)sc1NC(=O)COC(=O)CCS(=O)(=O)c1ccccc1	-1	0	-8	16	-4
Cn1c(SCC(=O)c2ccc3c(c2)NC(=O)CO3)nc2ccccc21	nt	4	4	22	-1
O=C(O)c1ccc(N2N=C(c3ccccc3)CC2c2ccccc2)cc1 (configuration not stated)	92*	-1	8	-28	30
COc1ccc(-c2nc(CSCC(=O)N3CCN(c4cccc(C)c4)C(C)C3)c(C)o2)cc1OC (configuration not stated)	99*	-4	4	22	-37
SMILES	ALR H2O2 inh	M18AAP inhibitor	H9c2 protect	PfGluPho inh	PHOSPHO1 inh
COc1ccc(C2=CSC3=NCCN23)cc1F	85*	6	7	37	35
COc1ccccc1CNc1ncc(-c2ccc(F)cc2)n1C	98*	9	1	-6	25
COc1ccc(C(C)=O)cc1COC(=O)Cc1n[nH]c(=O)c2ccccc12	2	-4	72*	19	-15
CCOC(=O)C1=CCN(S(=O)(=O)c2ccccc2C)C1c1cccc(C)c1 (configuration not stated)	nt	nt	-1	nt	nt
CSc1ccccc1OCc1cc(C(=O)N2CCC(Oc3cccnc3)CC2)no1	-18	0	-9	nt	13
Cc1cc(C(=O)Nc2c(F)cc(F)cc2Br)c(C)o1	96*	4	7	12	-13
COc1ccc(N2CCC(CNC(=O)Nc3cccc(OC)c3)C2)cc1 (configuration not stated)	82*	15	7	24	51
